Measured values taken from PMC5700166.
Positions count from the first letter of the chain named.

Experiments:
Assay in all cases: protein-binding microarray (PBM); PBM: ~300 nM protein, 6 mM HEPES pH 7.8, 80 mM KCl, 0.5 mM EDTA, 0.5 mM EGTA, 6% glycerol, 35 ng/ul poly-dIdC, 1% milk, 1 h, room temperature; Ap Aiptasia and Nv Nematostella (sea anemones) / Co Capsaspora / Aq Amphimedon (sponge) / Dm Drosophila / Hu human; RHD is the Rel homology domain; high values mean tight binding
Details in all cases: dsDNA, one strand shown
GST-Ap-NF-kB RHD = target: T1, GST-Ap-NF-kB RHD (Exaiptasia pallida (Aiptasia), UniProt A0A913YAJ5 2-422)
T1 sequence: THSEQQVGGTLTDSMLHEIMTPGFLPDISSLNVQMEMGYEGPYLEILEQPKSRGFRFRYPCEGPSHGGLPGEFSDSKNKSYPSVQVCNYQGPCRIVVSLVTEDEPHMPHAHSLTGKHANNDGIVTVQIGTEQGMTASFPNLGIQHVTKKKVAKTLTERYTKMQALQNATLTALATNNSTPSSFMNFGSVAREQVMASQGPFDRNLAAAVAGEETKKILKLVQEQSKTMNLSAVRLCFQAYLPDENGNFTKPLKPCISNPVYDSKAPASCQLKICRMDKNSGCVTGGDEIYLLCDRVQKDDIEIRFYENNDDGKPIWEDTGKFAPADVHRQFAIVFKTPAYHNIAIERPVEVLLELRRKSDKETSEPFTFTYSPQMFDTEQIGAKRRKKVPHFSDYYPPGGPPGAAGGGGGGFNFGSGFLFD

[1] = target: T2, GST-Nv-NF-kB (Cys allele) (Nematostella vectensis, UniProt E5G601 2-411)
T2 sequence: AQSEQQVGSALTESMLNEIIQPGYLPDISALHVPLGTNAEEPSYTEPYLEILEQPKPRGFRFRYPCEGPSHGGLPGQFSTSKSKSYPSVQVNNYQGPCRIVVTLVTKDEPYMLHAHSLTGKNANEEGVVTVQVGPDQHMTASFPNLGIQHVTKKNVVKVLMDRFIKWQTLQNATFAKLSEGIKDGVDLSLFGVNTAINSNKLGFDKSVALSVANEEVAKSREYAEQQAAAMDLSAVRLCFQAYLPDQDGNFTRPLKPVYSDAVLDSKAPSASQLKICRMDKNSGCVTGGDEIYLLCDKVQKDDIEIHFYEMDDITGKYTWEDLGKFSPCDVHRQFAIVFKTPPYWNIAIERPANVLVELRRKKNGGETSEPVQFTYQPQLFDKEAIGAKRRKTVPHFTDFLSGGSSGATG

[2] = target: T3, GST-Nv-NF-kB (Ser allele) (Nematostella vectensis, UniProt A7UNT2 2-411)
T3 sequence: T2 sequence with Q21R, C66S, S207N, E215Q, V217A, E225K, A268E, D399E

GST-Co-NF-kB = target: T4, GST-Co-NF-kB (Capsaspora owczarzaki, UniProt F1ARL5 200-546)
T4 sequence: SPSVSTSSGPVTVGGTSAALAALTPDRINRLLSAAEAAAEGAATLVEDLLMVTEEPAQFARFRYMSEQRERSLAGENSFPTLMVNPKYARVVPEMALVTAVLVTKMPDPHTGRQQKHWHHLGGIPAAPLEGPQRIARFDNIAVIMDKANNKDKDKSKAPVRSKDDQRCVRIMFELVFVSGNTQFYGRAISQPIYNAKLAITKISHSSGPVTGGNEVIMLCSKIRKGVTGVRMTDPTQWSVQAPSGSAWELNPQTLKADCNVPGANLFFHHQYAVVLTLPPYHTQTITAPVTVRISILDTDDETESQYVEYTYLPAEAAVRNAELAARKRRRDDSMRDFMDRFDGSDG

GST-Dm-Relish = target: T5, GST-Dm-Relish (Drosophila melanogaster, UniProt Q94527 99-473)
T5 sequence: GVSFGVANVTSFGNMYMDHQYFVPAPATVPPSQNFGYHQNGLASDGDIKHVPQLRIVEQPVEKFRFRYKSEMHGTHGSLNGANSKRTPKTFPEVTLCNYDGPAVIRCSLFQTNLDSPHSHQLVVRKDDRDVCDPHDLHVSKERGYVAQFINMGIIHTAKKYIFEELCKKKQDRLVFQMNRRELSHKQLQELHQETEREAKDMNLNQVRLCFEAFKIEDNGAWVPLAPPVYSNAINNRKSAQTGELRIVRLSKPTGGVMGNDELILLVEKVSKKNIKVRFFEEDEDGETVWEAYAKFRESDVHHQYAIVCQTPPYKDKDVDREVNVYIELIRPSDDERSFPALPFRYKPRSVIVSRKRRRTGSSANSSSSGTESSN

GST-Aq-NF-kB = target: T6, GST-Aq-NF-kB (Amphimedon queenslandica, UniProt A9Y5G7 2-389)
T6 sequence: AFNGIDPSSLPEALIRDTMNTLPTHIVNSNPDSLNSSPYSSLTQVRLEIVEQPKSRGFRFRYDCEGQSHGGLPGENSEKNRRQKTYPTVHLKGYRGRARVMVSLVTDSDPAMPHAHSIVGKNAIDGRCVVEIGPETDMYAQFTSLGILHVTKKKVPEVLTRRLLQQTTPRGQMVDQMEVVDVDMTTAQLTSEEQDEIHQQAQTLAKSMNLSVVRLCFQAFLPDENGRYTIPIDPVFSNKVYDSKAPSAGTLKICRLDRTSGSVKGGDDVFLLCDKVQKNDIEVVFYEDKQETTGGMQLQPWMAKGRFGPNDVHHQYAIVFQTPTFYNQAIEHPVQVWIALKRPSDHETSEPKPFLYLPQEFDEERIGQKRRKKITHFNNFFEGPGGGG

GST-Hu-p50 = GST-Hu-p50 (Homo sapiens, UniProt P19838 7-356)
Sequence of GST-Hu-p50 (P19838 7-356): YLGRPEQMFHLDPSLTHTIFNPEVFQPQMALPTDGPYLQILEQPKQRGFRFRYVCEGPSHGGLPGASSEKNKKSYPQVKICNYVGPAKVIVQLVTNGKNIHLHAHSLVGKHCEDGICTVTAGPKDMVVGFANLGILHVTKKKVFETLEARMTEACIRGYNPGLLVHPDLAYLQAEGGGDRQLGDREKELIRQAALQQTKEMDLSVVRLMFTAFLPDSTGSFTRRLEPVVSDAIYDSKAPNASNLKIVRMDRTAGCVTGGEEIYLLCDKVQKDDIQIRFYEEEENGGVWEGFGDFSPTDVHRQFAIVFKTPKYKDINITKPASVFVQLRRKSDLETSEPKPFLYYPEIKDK

Sequence	binding signal (GST-Ap-NF-kB RHD)	binding signal [1]	binding signal [2]	binding signal (GST-Co-NF-kB)	binding signal (GST-Dm-Relish)	binding signal (GST-Aq-NF-kB)	binding signal (GST-Hu-p50)
CCGATTAACATCAGGGGAGGGAATGATGTTAATCGGGTCTTGATTCGCTTGACGCTGCTG	3.95 z-score	5.44 z-score	5.03 z-score	5.53 z-score	2.13 z-score	5.17 z-score	3.3 z-score
CCGATTAACATCAGGGGAATTACTGATGTTAATCGGGTCTTGATTCGCTTGACGCTGCTG	8.73 z-score	10.6 z-score	10.2 z-score	7.45 z-score	10.2 z-score	8.27 z-score	7.09 z-score
CCGATTAACATCACGGAATCCCCTGATGTTAATCGGGTCTTGATTCGCTTGACGCTGCTG	8.93 z-score	8.59 z-score	9.68 z-score	3.45 z-score	9.36 z-score	6.48 z-score	6.67 z-score
CCGATTAACATCAATACTCCCCCTGATGTTAATCGGGTCTTGATTCGCTTGACGCTGCTG	6.61 z-score	5.41 z-score	6.73 z-score	8.03 z-score	3.95 z-score	4.97 z-score	6.4 z-score
CCGATTAACATCAATTTTTCCCCTGATGTTAATCGGGTCTTGATTCGCTTGACGCTGCTG	7 z-score	8.62 z-score	11.5 z-score	11.2 z-score	5.15 z-score	5.96 z-score	6.59 z-score
CCGATTAACATCAATATTTCCCCTGATGTTAATCGGGTCTTGATTCGCTTGACGCTGCTG	8.09 z-score	10.1 z-score	13.2 z-score	10.7 z-score	5.87 z-score	6.9 z-score	7.24 z-score
CCGATTAACATCAGGGGAACCCATGATGTTAATCGGGTCTTGATTCGCTTGACGCTGCTG	7.48 z-score	5.77 z-score	6.55 z-score	4.47 z-score	8.55 z-score	4.7 z-score	4.58 z-score
CCGATTAACATCAGAAATTTCCCTGATGTTAATCGGGTCTTGATTCGCTTGACGCTGCTG	5.84 z-score	8.58 z-score	8.13 z-score	5.21 z-score	4.81 z-score	7.73 z-score	5.92 z-score
CCGATTAACATCAGGGGACTCACTGATGTTAATCGGGTCTTGATTCGCTTGACGCTGCTG	5.12 z-score	4.13 z-score	4.07 z-score	3.05 z-score	8.85 z-score	4.46 z-score	4.32 z-score
CCGATTAACATCACAAAAAACCCTGATGTTAATCGGGTCTTGATTCGCTTGACGCTGCTG	3.76 z-score	4.37 z-score	4.38 z-score	1.78 z-score	5.51 z-score	5.58 z-score	4.61 z-score
CCGATTAACATCAAAATTCCCGCTGATGTTAATCGGGTCTTGATTCGCTTGACGCTGCTG	4.49 z-score	5.99 z-score	5.62 z-score	5.23 z-score	5.76 z-score	5.51 z-score	4.41 z-score
CCGATTAACATCAGGGGGACTACTGATGTTAATCGGGTCTTGATTCGCTTGACGCTGCTG	6.49 z-score	4.44 z-score	4.46 z-score	4.53 z-score	6.39 z-score	5.25 z-score	4.55 z-score
